Source: PubChem BioAssay
tim10-1 inh: inhibits growth of tim10-1 mutant yeast | inhibition, % at 20 µM | actives 2.2% (n = 330,000) | AID 463190 | S. cerevisiae tim10-1 ts strain growth, BacTiter-Glo, 24 h;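 active = inhibition of at least 40%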;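 also: mutant grown at 25 °C; 0% = DMSO wells with yeast and 100% = wells holding no yeast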
PfHsp90 set2: inhibits growth of yeast expressing Plasmodium falciparum Hsp90; S. cerevisiae expressing PfHsp90, BacTiter-Glo ATP, 48 h; yeast lacking PDR1 and PDR3 efflux regulators; inhibition, % at 9.4 µM; actives 0.32% (n = 310,000);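 active = every replicate shows inhibition above about 80%, whatever the replicate mean, limit read from the data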;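 also: 0% = DMSO neutral controls and 100% = 20 µM radicicol positive controls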
tim23-1 inh: tim23-1 yeast growth inhibition; inhibition, % at 20 µM; S. cerevisiae tim23-1 growth, BacTiter-Glo luminescence, 24 h; actives 1.3% (n = 330,000); AID 463212;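 active = growth inhibition of the mutant yeast at or above 50%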;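 also: temperature-sensitive mutant grown at 25 °C; plate controls were DMSO-treated mutant yeast for no effect and medium wells lacking yeast for full effect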
SKKanGAS inh: blocks kanamycin growth of S. pyogenes SKKanGAS strain; AID 1662; actives 1.3% (n = 300,000); inhibition, % at 7.5 µM; BacTiter-Glo, 6 h;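 active = mean replicate score, as percent of positive control median, at least 50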;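 also: strain carries kanamycin resistance gene driven by streptokinase promoter and grows in 40 µg/ml kanamycin; loss of luminescence reflects streptokinase promoter inhibition or plain growth inhibition; 0% = median of DMSO wells and 100% = positive control at its reference dose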
TIM10 inh: TIM10 yeast growth inhibition. inhibition, % at 10 µM. S. cerevisiae TIM10 strain growth, BacTiter-Glo luminescence, 24 h. actives 1.4% (n = 330,000);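 active = inhibition of 40% or more at the single tested concentration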;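 also: wild-type TIM10 isogenic control strain grown at permissive 25 °C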
tim10-1 confirm: confirmation of tim10-1 mutant yeast growth inhibitors; shares compounds with tim10-1 inh; S. cerevisiae tim10-1 ts strain growth, BacTiter-Glo, 24 h; inhibition, % at 20 µM; actives 56% (n = 7,400); AID 463213;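 active = inhibition of yeast growth at or above a set limit in either of two repeat tests at 20 µM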;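 also: tim10-1 mutant grown at permissive 25 °C to find synthetic lethal compounds; 0% = DMSO yeast wells and 100% = medium wells without yeast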
The depositor's hits bear a star; / = no result shown. Hits are enriched below; roughly 4.4% of the tested compounds scored in any of these assays.

SMILES | tim10-1 inh | PfHsp90 set2 | tim23-1 inh | SKKanGAS inh | TIM10 inh | tim10-1 confirm
Nc1nc(-c2ccccn2)nc(N)c1Cc1c(F)cccc1Cl | -55.5 | -23.2 | -20.4 | -0.3 | -20.1 | /
Brc1ccc(-c2csc3ncnc(-n4nnc5ccccc54)c23)cc1 | 45.2* | -10.6 | 49.3 | 6.1 | 14.5 | 32.2*
COc1ccc(-n2nnnc2-c2cccc(OC)c2)cc1 | 44.0* | -4.4 | 1.4 | 0.1 | -6.6 | 13.1
O=C(OC1CCCCC1=O)c1cc(Cl)ccc1[N+](=O)[O-] (stereo not drawn) | 45.0* | 1.9 | 44.1 | 3.6 | 19.0 | 39.3*
COc1ccc(/C=C/c2ccc3ccccc3[n+]2C)cc1OC | 14.3 | 6.5 | 3.3 | 4.9 | 7.9 | /
O=C(NCCc1cccnc1)c1cc(COc2ccc(F)cc2Cl)on1 | 45.0* | 11.8 | 28.8 | -15.3 | 3.2 | 17.8
C/C(=N\NC(=O)c1ccc(Cl)c(Cl)c1)c1ccccn1 | 51.9* | -28.3 | 49.1 | 91.9* | 23.2 | 47.3*
O=C(O)CCC(=O)c1ccc2ccc3cccc4ccc1c2c34 | 38.6 | / | 38.2 | 1.8 | 32.4 | /
COC(=O)c1ccc(N=Nc2ccccc2)cc1 | 30.4 | / | 15.5 | 2.1 | 30.6 | /
C#CCOCCOCCOCCNc1nc(N2CCN(C(=O)[C@H](CCCCN)n3cc(CN)nn3)CC2)nc(N2CCN(C(=O)[C@H](CCCN=C(N)N)n3cc(C(N)[C@H](C)CC)nn3)CC2)n1 (stereo partly drawn) | -4.9 | 18.9 | -4.1 | / | -2.0 | /
Cc1cc(NC(=O)c2sc(Nc3ccc(F)cc3)nc2N)no1 | -21.1 | 4.3 | 5.8 | 3.8 | 26.5 | /
O=C1C(c2ccc(F)cc2)N(Cc2ccc3c(c2)OCO3)C(=O)CN1C1CCCC1 (stereo not drawn) | 29.4 | 8.9 | 27.5 | 3.8 | 14.5 | /
COc1cc(C(=O)Nc2ccc(NC(=O)c3ccccc3Cl)nc2)cc(OC)c1OC | 27.0 | -1.4 | 30.5 | 6.1 | 9.7 | /
O=C(NNc1nc2ccccc2s1)c1ccccc1F | 47.2* | -6.4 | 25.8 | -8.0 | 38.3 | 27.6
COC(=O)/C=C1\SC(=Nc2ccc(OC)cc2)NC1=O | -9.5 | 22.9 | 17.1 | -19.6 | 7.8 | /
Cc1ccc(C(C(=O)NCC2CCCO2)N(C(=O)c2snc(C(N)=O)c2N)c2ccc(C)c(C)c2)o1 (stereo not drawn) | 6.4 | -55.7 | 21.6 | -0.8 | 14.2 | /
COc1ccc(Oc2c(C(F)(F)F)oc3cc(OCC(=O)O)ccc3c2=O)cc1 | 15.3 | 5.8 | -4.1 | -2.8 | -10.5 | /
Cc1ccc(C2(C)NC(=O)N(CC(=O)N3CCN(C(=O)c4cccs4)CC3)C2=O)cc1 (stereo not drawn) | -2.4 | -17.1 | -7.2 | / | -1.2 | /
COc1ccc(C(=O)/C(=C/O)N=Nc2ccc(F)cc2)cc1 | 45.0* | 1.3 | 32.4 | 12.7 | 21.8 | 9.1
O=C(c1cc2ccccn2n1)N1CCN(c2cccc(C(F)(F)F)c2)CC1 | 21.9 | -19.2 | 26.1 | -8.3 | 8.5 | /
Cc1ccc(NC(=S)/N=C(\N)Nc2nc(C)c3cc(C)ccc3n2)c(C)c1 | 50.4* | 19.2 | 48.2 | 11.1 | 32.2 | 37.3*
Cc1ccc(S(=O)(=O)N2CCN(C(=O)COC(=O)/C=C/c3ccccc3[N+](=O)[O-])CC2)c(C)c1 | 15.5 | -6.8 | -2.3 | -5.9 | 0.7 | /
O=C(NCCC(=O)N(Cc1ccco1)Cc1cccs1)c1ccc([N+](=O)[O-])cc1 | 18.0 | 21.2 | 13.6 | / | 0.0 | /
O=C(NC(=S)Nc1ccccc1N1CCCC1)c1ccc(F)cc1 | 41.3* | 4.9 | 11.6 | -9.1 | 13.9 | 28.4
COc1ccc(-c2csc(-n3ncc(C(=O)O)c3C(F)(F)F)n2)cc1 | 14.5 | -12.7 | 14.5 | 4.2 | -8.1 | /
O=C(NC(=S)Nc1ccccc1[N+](=O)[O-])c1cncc(Br)c1 | 40.0 | -31.6 | 44.8 | 8.1 | 17.3 | 13.6
COc1ccc(N2C(=O)CC(N3CCC(O)(c4cccc(C(F)(F)F)c4)CC3)C2=O)cc1 (stereo not drawn) | 43.1* | 7.9 | 39.9 | 9.0 | 24.6 | 33.5*
Cc1cc(=O)oc2cc3oc(=O)cc(C)c3cc12 | -21.3 | -5.7 | -12.2 | 1.6 | -7.4 | /
Cc1cccc(C)c1-n1c(C)cc(/C=N\NC(=O)CC(=O)NC2CCCCC2)c1C | 41.1* | 16.8 | 22.3 | -5.3 | 22.0 | 27.4
Cc1cccc(C(=O)O/N=C/c2c(N3CCOCC3)n(C)c3ccccc23)c1 | 40.8* | / | 18.8 | -0.9 | 25.0 | 15.2
